Screening data deposited in PubChem by Broad Institute.
Hits are enriched below; roughly 2.1% of the tested compounds scored in any of these assays.
PAX8 reporter: lowers PAX8-driven luciferase in RMG-I cells; inhibition, % at 12.6 µM; 360,000 tested, 1.2% active; AID 652154; RMG-I TPO-luciferase reporter, SteadyGlo, 24 h;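 active means mean replicate inhibition at least 60% with every replicate also reaching 60%; inconclusive means only one of the two criteria is met; inactive means mean below 60% and not all replicates reaching 60%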;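 further: luciferase light reporting Pax8 driven TPO promoter activity; plate controls were median of neutral control wells for no effect and mitoxantrone controls for full effect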
Shn3 inh set2: reduces Shn3 3'UTR luciferase signal in osteoblasts; Clone20 osteoblast Shn3 3'UTR firefly luciferase, 24 h; inhibition, % at 12.5 µM; 360,000 tested, 0.52% active;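 active means mean inhibition of at least 75% with every replicate also reaching 75%; inconclusive means mean inhibition at least 75% but some replicate below; inactive means mean inhibition below 75%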;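 further: 0% = median of neutral control wells and 100% = pilot-screen positive control compound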
MITF TRPM1 inh: reduces MITF-dependent TRPM1 promoter luciferase signal. SK-MEL-5 TRPM1 promoter luciferase, 24 h. inhibition, % at 12.5 µM. 330,000 tested, 0.83% active;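 active means mean inhibition across replicates of 60% or more, whatever share of single replicates reaches that level; inconclusive means some that reach 60%, reason not given; inactive means mean inhibition across replicates below 60%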
LMP1 NFkB inh: reduces LMP1-driven NF-kappaB luciferase signal | LMP1-induced NF-kappaB luciferase reporter cells, luminescence | inhibition, % at 12.5 µM | 350,000 tested, 0.69% active | AID 504558; in the data active means inhibition above about 41%; inconclusive means no clear call, values can overlap the other calls;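 further: 0% = neutral control wells and 100% = reference inhibitor control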
aSyn UTR inh: 5' untranslated region of α-synuclein, MLPCN primary screen; AID 1813; inhibition, % (tested at 7.5 µM); 300,000 tested, 0.82% active; alpha-synuclein 5'UTR reporter, inhibitor activity; in the data active means inhibition above about 60%; inconclusive means no clear call, values can overlap the other calls;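 further: H4 neuroglioblastoma cells stably carrying SNCA 5'UTR luciferase fusion; 0% = DMSO wells and 100% = positive control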
* marks the source's active call; other numbers are inactive results; ? = inconclusive; . = no result shown.

SMILES	PAX8 reporter	Shn3 inh set2	MITF TRPM1 inh	LMP1 NFkB inh	aSyn UTR inh
CCN1CCN(CCNC(=O)c2cn(C(C)c3ccccc3F)nn2)CC1 (stereo not drawn)	.	-3.4	2.4	-6.0	2.6
COc1cc2oc(=O)cc(-c3ccc(-c4ccc(OC(F)(F)F)cc4)cc3)c2c(OC)c1OC	-15.3	7.4	-15.5	14.8	.
CC(C)=NOc1cc(NC(=O)CCl)cc([N+](=O)[O-])c1	-7.1	74.1	87.2*	-4.4	-6.1
CC(NC(=O)/C(C#N)=C/c1ccco1)c1ccccc1 (stereo not drawn)	-14.7	1.4	-5.4	-3.6	12.3
O=C(NCC[C@H]1CC[C@H](NC(=O)C2CCCC2)[C@H](CO)O1)c1cnccn1	-4.0	.	.	.	.
Cc1ccc(-c2nnc(N3CCC(C)CC3)c3ccccc23)cc1	11.7	20.3	-1.2	2.9	10.3
C[C@H]1CCCCO[C@H](CN(C)C(=O)c2ccccc2)[C@@H](C)CN([C@@H](C)CO)C(=O)c2cc(NC(=O)Nc3ccc(C(F)(F)F)cc3)ccc2O1	85.8*	.	.	.	.
COCCn1c(C)cc(C(=O)COC(=O)c2cc3c(s2)CCC3)c1C	-108.7	-67.3	-11.9	-12.4	-78.4
C[C@H]1CCCCO[C@H](CN(C)C)[C@@H](C)CN([C@@H](C)CO)C(=O)c2cc(NS(C)(=O)=O)ccc2O1	-15.5	.	.	.	.
CCOC(=O)C1=C(C)NC2=C(C(=O)CCC2)C1c1ccsc1 (stereo not drawn)	.	.	.	.	13.4
CCCC(=O)NC(NC(=S)Nc1ccc(N=Nc2ccccc2)cc1)C(Cl)(Cl)Cl (stereo not drawn)	64.1*	56.6	45.9	23.2	-23.9
O=C(CN1C(=O)CCOc2ccccc21)Nc1cccc(S(=O)(=O)N2CCOCC2)c1	-4.8	-14.5	6.0	-20.5	.
CC(NCc1ccc(OCc2ccc(Cl)cc2)cc1)C(O)c1ccccc1 (stereo not drawn)	26.9	97.0*	12.6	-34.2	-38.7
COc1ccc(OC)c(Nc2cc(C)nc3ccc(C)cc23)c1	30.1	45.7	12.6	7.5	62.9*
Cc1nc(C)n(C(C)CNC(=O)c2ccccc2)n1 (stereo not drawn)	9.0	8.6	7.9	-8.9	-15.5
Cc1ccc(S(=O)(=O)Nc2ccc3c(c2)C(=O)N([C@H](C)CO)C[C@H](C)[C@H](CN(C)S(=O)(=O)c2ccc(Cl)cc2)OCCCC[C@H](C)O3)cc1	65.6*	.	.	.	.
CCN1/C(=C/C=C/c2oc3ccc4ccccc4c3[n+]2CC)Oc2ccc3ccccc3c21	.	.	.	.	92.5*
Nc1cccc(C(=O)OCC(=O)Nc2cccc3c2C(=O)c2ccccc2C3=O)c1	-22.2	-5.5	17.5	16.4	16.1
CC(C)C(=O)NC(NC(=S)Nc1ccc(S(N)(=O)=O)cc1)C(Cl)(Cl)Cl (stereo not drawn)	.	-2.7	-10.4	-3.7	-11.9
CCOc1cc(/C=C\[N+](=O)[O-])ccc1OCC(=O)N1CCOCC1	35.2	-4.7	93.9*	14.5	-5.4
COc1ccc(-n2cnc3c(cnn3CCC#N)c2=N)cc1	.	-6.9	-6.3	84.7*	-19.2
COc1ccc(-n2c(SCC(=O)Nc3cc(C)on3)nc3c(c2=O)SCC3)cc1	-7.5	2.3	-7.7	82.6*	11.4
CCN(CC)S(=O)(=O)c1ccc(N/N=C(\C)c2ccc(OC)cc2O)nc1	46.2	91.2*	54.6	32.0	78.2*
CCCCN1CC(COCc2ccccc2)Oc2cccc(Oc3ccc(C)cc3)c2S1(=O)=O (stereo not drawn)	8.4	86.6*	-2.9	20.9	.
CCC(C)Nc1nc(N)c([N+](=O)[O-])c(NC2CCCCC2)n1 (stereo not drawn)	5.2	2.3	-4.2	-24.5	102.2*
SMILES	PAX8 reporter	Shn3 inh set2	MITF TRPM1 inh	LMP1 NFkB inh	aSyn UTR inh
COc1ccc2c3c(n(C)c2c1)[C@H](CO)N(C(=O)Cc1ccccn1)CC31CN(CC2CC2)C1	-14.9	.	.	.	.
COc1ccccc1NC(=O)N1CCN(c2ccnc3cc(Cl)ccc23)CC1	0.3	14.8	2.7	21.1	23.9
COC(=O)c1ccc2nc(Nc3nc4c(F)cc(F)cc4s3)sc2c1	.	55.0	94.8*	20.8	-11.7
O=C(Nc1ccccc1N1CCOCC1)C1=NN(c2ccccc2)C(=O)CC1	13.0	-4.1	4.9	-7.1	.
CCCn1nc(C(=O)Nc2nc(-c3ccccn3)cs2)c2ccccc2c1=O	73.8*	60.2	43.8	26.8	.
COc1cc2c(cc1OC)CN(CC(=O)Nc1ccccc1SC)CC2	16.2	11.8	9.9	3.6	9.6
C[C@@H]1CCCCO[C@H](CN(C)C(=O)Nc2ccc(C(F)(F)F)cc2)[C@@H](C)CN([C@@H](C)CO)C(=O)c2cc(NC(=O)Nc3ccccc3)ccc2O1	93.4*	.	.	.	.
CCCCn1c(N)c(N(CCC(C)C)C(=O)C2=NN(c3ccccc3)C(=O)CC2)c(=O)[nH]c1=O	-12.6	2.4	0.7	-3.6	.
O=C(Nc1nc(-c2cccc3ccccc23)cs1)c1ccc2c(c1)S(=O)(=O)c1ccccc1C2=O	-37.1	-3.2	62.7*	-69.1	-142.8
Cc1nnc(C)n1/N=C/c1c(O)ccc2ccccc12	14.9	13.4	17.9	3.2	-4.9
Cc1ccc(S(=O)(=O)CC2CSc3nc4ccccc4n32)cc1 (stereo not drawn)	.	90.2*	12.8	21.0	-12.6
COc1ccc2nc(C)cc(Nc3ccc(N4CCN(C)CC4)cc3)c2c1	58.6	-16.7	97.4*	-9.4	-87.2
Cc1cc(-c2ccc([N+](=O)[O-])cc2)nc2ccccc12	-15.8	-29.0	-7.5	-7.7	-36.7
Cc1ccccc1NC(=O)c1ccc(-n2cncn2)nc1	6.0	7.1	1.8	-3.7	16.2
O=C(Nc1nc2ccccc2[nH]1)c1cccc([N+](=O)[O-])c1	-120.5	-71.4	-26.5	-35.3	-250.4
CS(=O)(=O)CCC(C(=O)Nc1ccc2c(c1)OCO2)N1Cc2ccccc2C1=O (stereo not drawn)	-28.9	-33.9	-20.7	60.0*	-33.5
C[C@@H]1CN([C@H](C)CO)C(=O)c2cc(NC(=O)Nc3ccccc3)ccc2O[C@@H](C)CCCCO[C@@H]1CN(C)C(=O)Cc1ccccc1	-3.5	.	.	.	.
CCc1ccc(C2=NNC(=Nc3cccc(S(=O)(=O)N(C)C)c3)SC2)cc1	103.6*	76.4	53.1	-2.9	-16.5
CCCCn1nnnc1C1(C)CCC(=O)N1CCc1ccc(O)cc1 (stereo not drawn)	-2.3	.	.	.	.
CCO[C@@H]1OC(C(=O)NCc2nc3ccccc3[nH]2)=C[C@H](C(C)(C)C)[C@H]1CCCO	64.4*	34.2	55.4	9.6	85.2*
O=[N+]([O-])c1ccc(Oc2cccnc2)c([N+](=O)[O-])c1	64.1*	21.4	-1.0	-6.0	.
